Results: PubChem BioAssay AID1159580 (chemical genetic matrix, 2015)
Values joined by “and” are separate entries in the source; they are usually repeats but may differ in a detail not shown here. Identical values can stand only once. The campaign covered roughly 5,500 compounds. About 2,000 (36%) were called active. Roughly 18% stayed inconclusive and do not appear here. No stated cut-off is given here; in the data, active means normalized growth mostly below about 0.91 (no sharp cut-off); inconclusive means no clear call, values can overlap the other calls; inactive means mostly above about 0.92. The list shows a part of the results.

Assay: chemical genetic growth profiling, strain panel (AID 1159580);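 further: tested at 20 µM; growth read once vehicle control cultures reached saturation at 30 °C; 1 = growth at the plate median or of vehicle wells; lower values mean less growth of the strain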
Conditions: S. cerevisiae deletion strains, growth OD

Measured: normalized growth

COC(=O)C[C@H]1C(C)(C)C(=O)[C@@H]2CC3=C4CC(=O)O[C@@H](c5ccoc5)[C@]4(C)CCC3[C@@]1(C)C2=O (stereo not given in full)
inactive: locus YAL021C, strain ccr4, active compounds read low 0.972 | locus YAL026C, strain drs2, active compounds read low 0.983 | locus YAL030W, strain snc1, active compounds read low 1 | locus YBL061C, strain skt5, active compounds read low 0.997 | locus YBR009C, strain hhf1, active compounds read low 0.987 | locus YBR021W, strain FUR4, active compounds read low 0.986 | locus YBR023C, strain chs3, active compounds read low 1 | locus YBR171W, strain sec66, active compounds read low 0.992 | locus YBR229C, strain ROT2, active compounds read low 1 | locus YBR231C, strain swc5, active compounds read low 1.01 | locus YBR279W, strain paf1, active compounds read low 0.993 | locus YCL011C, strain gbp2, active compounds read low 1 | locus YCL016C, strain dcc1, active compounds read low 0.996 | locus YCL029C, strain bik1, active compounds read low 0.998 | locus YCL061C, strain MRC1, active compounds read low 0.988 | locus YCL069W, strain vba3, active compounds read low 0.987 | locus YCR088W, strain abp1, active compounds read low 0.988 | locus YDL005C, strain med2, active compounds read low 0.975 | locus YDL035C, strain GPR1, active compounds read low 1.01 | locus YDL040C, strain nat1, active compounds read low 0.995 | locus YDL074C, strain BRE1, active compounds read low 1.02 | locus YDL101C, strain DUN1, active compounds read low 1.01 | locus YDL134C, strain PPH21, active compounds read low 1.01 | locus YDL185W, strain tfp1, active compounds read low 1.02 | locus YDL192W, strain arf1, active compounds read low 1.01 | locus YDR001C, strain nth1, active compounds read low 0.982 | locus YDR069C, strain doa4, active compounds read low 0.982 | locus YDR101C, strain arx1, active compounds read low 0.993 | locus YDR137W, strain rgp1, active compounds read low 0.867 | locus YDR159W, strain sac3, active compounds read low 0.999 | locus YDR162C, strain NBP2, active compounds read low 1 | locus YDR195W, strain ref2 0.972 | locus YDR297W, strain sur2, active compounds read low 0.996 | locus YDR318W, strain mcm21, active compounds read low 1.01 | locus YDR334W, strain swr1, active compounds read low 0.986 | locus YDR335W, strain msn5, active compounds read low 0.985 | locus YDR388W, active compounds read low 1.01 | locus YDR392W, strain spt3, active compounds read low 0.989 | locus YDR502C, strain sam2, active compounds read low 1 | locus YEL003W, strain gim4, active compounds read low 0.996 | locus YEL037C, strain rad23, active compounds read low 0.985 | locus YEL061C, strain CIN8 (second series), active compounds read low 0.985 | locus YEL061C, strain CIN8, active compounds read low 1 | locus YER015W, strain faa2, active compounds read low 1 | locus YER016W, strain bim1, active compounds read low 0.996 | locus YER110C, active compounds read low 1.01 | locus YER111C, strain swi4, active compounds read low 0.985 | locus YER155C, strain BEM2 (second series), active compounds read low 1 | locus YER155C, strain BEM2, active compounds read low 0.997 | locus YER167W, strain BCK2, active compounds read low 1 | locus YFR010W, strain ubp6, active compounds read low 0.978 | locus YGL078C, strain dbp3, active compounds read low 1.02 | locus YGL086W, strain mad1, active compounds read low 0.982 | locus YGL167C, strain pmr1, active compounds read low 0.995 | locus YGL173C, strain kem1, active compounds read low 0.994 | locus YGL227W, strain vid30, active compounds read low 1 | locus YGL240W, strain doc1, active compounds read low 1.02 | locus YGL248W, strain PDE1, active compounds read low 1.01 | locus YGL253W, strain hxk2, active compounds read low 0.995 | locus YGR078C, strain PAC10, active compounds read low 1.01 | locus YGR135W, strain pre9, active compounds read low 1.02 | locus YGR229C, strain SMI1, active compounds read low 1.01 | locus YGR252W, strain gcn5, active compounds read low 1.03 | locus YHR013C, strain ard1, active compounds read low 0.977 | locus YHR027C, strain rpn1, active compounds read low 0.974 | locus YHR030C, strain SLT2, active compounds read low 1.01 and 0.964 | locus YHR079C, strain IRE1 (second series), active compounds read low 1 | locus YHR079C, strain IRE1, active compounds read low 0.976 | locus YHR094C, strain hxt1, active compounds read low 1.01 | locus YHR129C, strain ARP1, active compounds read low 0.999 | locus YHR142W, strain chs7, active compounds read low 0.996 | locus YHR200W, strain rpn10, active compounds read low 1 | locus YIL066C, strain RNR3, active compounds read low 1.01 | locus YIL073C, strain SPO22, active compounds read low 1.06 | locus YIL125W, strain kgd1, active compounds read low 1.01 | locus YIR030C, strain dcg1, active compounds read low 1.01 | locus YJL092W, strain hpr5, active compounds read low 0.993 | locus YJL095W, strain BCK1 (second series), active compounds read low 0.992 | locus YJL095W, strain BCK1, active compounds read low 1.02 and 0.974 | locus YJL115W, strain asf1, active compounds read low 0.978 | locus YJL129C, strain trk1, active compounds read low 0.971 | locus YJL134W, strain LCB3, active compounds read low 1.01 | locus YJL154C, strain vps35, active compounds read low 0.983 | locus YJL164C, strain tpk1, active compounds read low 1 | locus YJL166W, strain qcr8, active compounds read low 1.01 | locus YJL168C, strain set2, active compounds read low 1.01 | locus YJL187C, strain SWE1 (second series), active compounds read low 1.02 | locus YJL187C, strain SWE1, active compounds read low 0.991 | locus YJR066W, strain TOR1, active compounds read low 0.918 | locus YKL009W, strain mrt4, active compounds read low 0.999 | locus YKL068W, active compounds read low 1.01 | locus YKL085W, strain MDH1 (second series), active compounds read low 0.995 | locus YKL085W, strain MDH1, active compounds read low 0.995 | locus YKL160W, strain elf1, active compounds read low 0.996 | locus YKL190W, strain CNB1, active compounds read low 1.01 | locus YKR001C, strain vps1, active compounds read low 1.02 | locus YKR026C, strain gcn3, active compounds read low 0.994 | locus YKR091W, strain srl3, active compounds read low 0.992 | locus YLL001W, strain dnm1, active compounds read low 0.983 | locus YLL026W, active compounds read low 0.991 | locus YLL041C, strain sdh2, active compounds read low 0.991 | locus YLR027C, strain aat2, active compounds read low 0.998 | locus YLR039C, strain RIC1, active compounds read low 0.988 | locus YLR058C, strain SHM2, active compounds read low 1 | locus YLR102C, strain apc9, active compounds read low 1.01 | locus YLR113W, strain HOG1, active compounds read low 1.01 | locus YLR221C, strain rsa3, active compounds read low 0.998 | locus YLR258W, strain gsy2, active compounds read low 0.988 | locus YLR262C, strain YPT6 (second series), active compounds read low 0.912 | locus YLR268W, strain sec22, active compounds read low 1 | locus YLR320W, strain mms22, active compounds read low 1.01 | locus YLR330W, strain CHS5, active compounds read low 1 | locus YLR342W, strain FKS1, active compounds read low 0.998 | locus YLR357W, strain rsc2, active compounds read low 1.01 | locus YLR370C, strain arc18, active compounds read low 0.988 | locus YLR371W, strain rom2, active compounds read low 1.01 | locus YLR384C, strain iki3, active compounds read low 0.993 | locus YLR418C, strain cdc73, active compounds read low 1.03 | locus YML016C, strain PPZ1, active compounds read low 0.998 | locus YML032C, strain rad52, active compounds read low 0.997 | locus YML120C, strain ndi1, active compounds read low 0.995 | locus YML124C, strain tub3, active compounds read low 1.01 | locus YMR058W, strain fet3, active compounds read low 0.981 | locus YMR078C, strain ctf18, active compounds read low 1.02 | locus YMR125W, strain sto1, active compounds read low 0.982 | locus YMR129W, active compounds read low 0.998 | locus YMR205C, strain PFK2, active compounds read low 0.988 | locus YMR223W, strain ubp8, active compounds read low 0.999 | locus YMR231W, strain pep5, active compounds read low 0.98 | locus YMR307W, strain GAS1, active compounds read low 0.96 | locus YNL067W, strain RPL9B, active compounds read low 1.02 | locus YNL071W, strain lat1, active compounds read low 0.989 | locus YNL183C, strain NPR1, active compounds read low 0.963 | locus YNL209W, strain ssb2, active compounds read low 0.996 | locus YNL233W, strain BNI4, active compounds read low 1.03 | locus YNL248C, strain rpa49, active compounds read low 0.982 | locus YNL250W, strain rad50, active compounds read low 0.998 | locus YNL271C, strain bni1, active compounds read low 1.01 | locus YNL298W, strain CLA4, active compounds read low 1.03 | locus YNL307C, strain MCK1, active compounds read low 1.01 | locus YNL322C, strain KRE1 (second series), active compounds read low 0.996 | locus YNR049C, strain mso1, active compounds read low 0.987 | locus YNR052C, strain pop2, active compounds read low 1.01 | locus YOL012C, strain htz1 0.887 | locus YOL147C, strain pex11, active compounds read low 1.01 | locus YOR001W, strain rrp6, active compounds read low 0.985 | locus YOR061W, strain CKA2, active compounds read low 1 | locus YOR069W, strain VPS5, active compounds read low 1 | locus YOR070C, strain gyp1, active compounds read low 0.991 | locus YOR080W, strain dia2, active compounds read low 0.995 | locus YOR083W, strain WHI5, active compounds read low 0.996 | locus YOR106W, strain vam3, active compounds read low 0.991 | locus YOR136W, strain idh2, active compounds read low 1.01 | locus YOR144C, strain elg1, active compounds read low 1 | locus YOR184W, strain ser1, active compounds read low 1 | locus YOR231W, strain MKK1, active compounds read low 0.979 | locus YOR265W, strain rbl2, active compounds read low 0.987 | locus YOR270C, strain vph1, active compounds read low 0.941 | locus YOR290C, strain snf2, active compounds read low 1 | locus YOR316C, strain cot1, active compounds read low 1.01 | locus YPL051W, strain arl3, active compounds read low 0.992 | locus YPL078C, strain atp4, active compounds read low 0.987 | locus YPL106C, strain sse1, active compounds read low 1.04 | locus YPL240C, strain hsp82, active compounds read low 0.998 | locus YPL256C, strain CLN2, active compounds read low 0.97 | locus YPR119W, strain clb2, active compounds read low 1.01 | locus YPR141C, strain kar3, active compounds read low 1.01 | locus YPR163C, strain tif3, active compounds read low 1.01 | locus YPR167C, strain met16, active compounds read low 1.01 | strain wtn01, active compounds read low 0.981
